From PubChem BioAssay AID1304 (The Scripps Research Institute Molecular Screening Center, 2008)
Out of some 220,000 compounds screened, about 800 (0.36%) were called active. No stated cut-off is given here; in the data, active means activation above about 33% (passing the limit was not always enough); inactive means the rest. Only a selection was taken, and actives are over-represented in it overall.

These molecules were tested against Neuropeptide Y receptor type 1 (Homo sapiens) (UniProt P25929) (assay: NPY-Y1 receptor potentiators or agonists, primary screen, cell-based (AID 1304;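 further: cells stimulated with NPY at EC10 then isoproterenol at EC100; 0% = low agonist plus stimulus and 100% = saturating agonist plus stimulus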)). Details: NPY-Y1 expressing cells, potentiator/agonist activation; at 3.6 µM; hits give high values.
Neuropeptide Y receptor type 1 (Homo sapiens), sequence (P25929 whole entry, looked up): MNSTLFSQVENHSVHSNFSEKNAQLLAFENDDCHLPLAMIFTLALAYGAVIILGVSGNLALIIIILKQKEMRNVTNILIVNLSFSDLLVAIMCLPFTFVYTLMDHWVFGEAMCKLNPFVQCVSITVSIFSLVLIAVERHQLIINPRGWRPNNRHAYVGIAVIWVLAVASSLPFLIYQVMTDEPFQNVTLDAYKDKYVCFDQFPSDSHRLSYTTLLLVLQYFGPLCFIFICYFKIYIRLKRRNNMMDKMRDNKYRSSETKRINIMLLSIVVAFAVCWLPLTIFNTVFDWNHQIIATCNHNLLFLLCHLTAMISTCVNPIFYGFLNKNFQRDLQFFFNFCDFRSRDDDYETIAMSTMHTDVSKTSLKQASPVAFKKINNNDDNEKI
For `CC(=O)N(CCCN(C)C)c1nc2ccc(C)cc2s1`, the activation was -7.71% (inactive). With `CC(C)OP(=O)(OC(C)C)C(Nc1ccccc1)c1cccc([N+](=O)[O-])c1` (configuration not stated) the activation was 6.2% (inactive). With `Cc1noc(COc2ccccc2OCc2onc(C)c2Cl)c1Cl` the activation was -31.2% (inactive). In the case of `COCCCNC(NC(=O)c1ccc(OC)cc1)C(Cl)(Cl)Cl` (configuration not stated), the activation is reported as 15.6% (inactive). For `O=C(O)C1C2C=CC(O2)C1C(=O)NCCc1cccc(Cl)c1` (configuration not stated), the activation was 1.36% (inactive). With `CC(C)(C)N(Cc1ccccc1)C(=O)COC(=O)CCc1c[nH]c2ccccc12` the activation was -4.21% (inactive). `CCOc1ncccc1C(=O)N(C)CC(=O)Nc1ccc(F)cc1` was tested, and the activation was -13.4% (inactive). `CC(C)(C)NC(=O)Cn1c(SCC(=O)Nc2nccs2)nc2ccccc21` was tested, and the activation was -9.44% (inactive). For `Cc1noc(COc2ccccc2OCC(O)CNC(C)(C)C)n1` (configuration not stated), the activation was 111% (active). With `COC(=O)c1sccc1NC(=S)Nc1ccc(C)cc1` the activation was -0.64% (inactive). For `Cc1cc([N+](=O)[O-])c(NC2CCCCC2)c([N+](=O)[O-])c1`, the activation was -19.9% (inactive). `O=S(=O)(c1ccc(F)cc1)N1CC=C(c2ccccc2)CC1` was tested, and the activation was -6.53% (inactive). With `CCc1nnc(NC(=O)CCN(c2ccc(C)cc2)S(=O)(=O)c2ccccc2)s1` the activation was 1.52% (inactive). For `CS(=O)(=O)n1nc(-c2ccco2)nc1N`, the activation was -9.25% (inactive). For `Fc1ccc(-c2csc(-c3ccc(C4SCCS4)cc3)n2)cc1F`, the activation was -5.29% (inactive). In the case of `CC(=O)c1ccc(NC(=O)Nc2ccc([N+](=O)[O-])cc2C)cc1`, the activation is reported as -8.87% (inactive). For `CCN(CC)CCNC(=O)C1c2ccccc2C(=O)N(C)C1c1cn(C)c2ccccc12` (configuration not stated), the activation was 10.4% (inactive). For `O=C(c1cccs1)N1CCN(C(=O)N2CCOCC2)CC1`, the activation was 112% (active). In the case of `CCOC(=O)/C(N=Nc1cc(C(=O)O)cc(C(=O)O)c1)=C(\O)CCl`, the activation is reported as -8% (inactive). With `N#Cc1ccc(C(=O)Nc2nc(-c3cccs3)c(C(=O)C(F)(F)F)s2)cc1` the activation was 45.4% (active). In the case of `CC1=NNC(=O)C1CCC(=O)N/N=C\c1cccc(Cl)c1` (configuration not stated), the activation is reported as 4.52% (inactive). `Cc1ccc(NC(=O)CCOc2ccccc2)cc1S(=O)(=O)Nc1ccccc1Cl` was tested, and the activation was 21.9% (inactive). With `CCOC(=O)c1ccc(NC(=O)C2CC(=O)Nc3nc4ccccc4n32)cc1` (configuration not stated) the activation was 2.63% (inactive). With `Cc1coc2cc3oc(=O)c(CCC(=O)O)c(C)c3cc12` the activation was -7.91% (inactive). `CC(=O)Nc1ccc(S(=O)(=O)NCCc2ccccc2)cc1` was tested, and the activation was -20.2% (inactive). `CC1=C/C(=N\OS(=O)(=O)c2ccccc2)C=CC1=O` was tested, and the activation was 44.8% (active). In the case of `O=c1c(/C=N/O)coc2ccc(Cl)cc12`, the activation is reported as 19.5% (inactive).
